TGFb inhibitor: blocks TGF-b signaling. HepG2 CAGA-GFP TGF-b/SMAD3 reporter, GFP fluorescence, 18 h; TGF-beta stimulated, 500 pg/mL final. Potency, µM (doses to about 46.1 µM), actives largely listed as inhibitors. 410,000 compounds, 1.2% hits. AID 588855; further: nearly all actives have a fitted effect of over 65% in size
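Read-out: total well GFP (ex488/em500-530) summed from mean per-cell fluorescence. Cells: HEPG2 CAGA-GFP, 1% FBS DMEM, 18 h at 37 degrees C with 500 pg/mL final TGF-beta. Unstimulated wells served as the full-inhibition control; stimulated DMSO wells = 0%.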
IL1B secr inh: inflammasome signaling inhibition, IL-1 beta readout; 360,000 compounds, 4.7% hits; THP-1 LPS/ATP IL-1B secretion, AlphaLISA, 16 h; active compounds read low; activity change, % at 57.5 µM; AID 743279; in the data active means activity change below about -50%; inconclusive means mostly about -30% to -49%
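Secreted IL-1B measured by AlphaLISA bead assay after 16 h compound exposure of THP-1 cells; compounds (final up to 57.5 uM) added 1 h before LPS (250 ng/mL) and ATP (1.25 mM) stimulation; lower signal means less secretion.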
TDP1 inh: blocks human tyrosyl-DNA phosphodiesterase 1; 350,000 compounds, 0.28% hits; Potency, µM (top dose mostly 130 µM), most hits filed as inhibitors; recombinant TDP1, AlphaScreen DNA substrate cleavage; Q9NUW8; further: nearly all actives have a fitted effect of over 40% in size
Target sequence (Q9NUW8 whole entry, looked up): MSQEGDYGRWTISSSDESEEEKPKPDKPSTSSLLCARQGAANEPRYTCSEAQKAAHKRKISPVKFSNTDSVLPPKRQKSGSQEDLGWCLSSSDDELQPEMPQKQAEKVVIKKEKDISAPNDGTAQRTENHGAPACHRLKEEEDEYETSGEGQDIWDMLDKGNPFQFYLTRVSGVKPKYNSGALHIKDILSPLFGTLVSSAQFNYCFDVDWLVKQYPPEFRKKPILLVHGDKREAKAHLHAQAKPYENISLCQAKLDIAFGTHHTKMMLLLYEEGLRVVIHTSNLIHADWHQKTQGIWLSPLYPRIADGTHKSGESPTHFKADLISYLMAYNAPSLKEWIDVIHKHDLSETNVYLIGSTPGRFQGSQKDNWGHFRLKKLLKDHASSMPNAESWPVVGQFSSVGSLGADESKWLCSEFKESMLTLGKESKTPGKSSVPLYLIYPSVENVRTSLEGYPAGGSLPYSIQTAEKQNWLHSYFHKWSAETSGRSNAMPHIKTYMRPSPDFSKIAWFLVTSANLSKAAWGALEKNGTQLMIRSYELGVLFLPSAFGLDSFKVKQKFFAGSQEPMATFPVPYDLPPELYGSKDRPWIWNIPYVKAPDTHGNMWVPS
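Tdp1 1 nM final; 15 min RT w/ cpd; substrate 15 nM, 5 min; beads 10 ug/ml, 10 min; AlphaScreen read. Neg ctrl: no enzyme.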
DT40 TDP1 CPT: growth inhibition of DT40 Tdp1-/-;hTDP1 cells with camptothecin (screen for TDP1 inhibitors); 420,000 compounds, 12% hits; chicken DT40 Tdp1-/-;hTDP1 cells + 20 nM CPT, ATP luminescence, 48 h; Potency, µM (titrated, usually from 46.2 µM), usual class: inhibitors; AID 686979; further: nearly all actives have a fitted effect of over 55% in size
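Chicken DT40 Tdp1-/- cells stably complemented with human TDP1 were seeded at 400 cells/well in medium containing 20 nM camptothecin, exposed to pin-transferred compounds, and grown at 37 °C for at least 48 hr. Viability was read as ATP luminescence.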
TDP1 cell noCPT: qHTS for Inhibitors of human tyrosyl-DNA phosphodiesterase 1 (TDP1): qHTS in cells in absence of CPT | Potency, µM (titrated, usually from 46.2 µM), most hits filed as inhibitors | AID 686978, 2013 | 420,000 compounds, 15% hits | DT40 Tdp1-/- hTDP1 cells, no CPT, ATP luminescence, 48 h; further: nearly all actives have a fitted effect of over 55% in size
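Stably hTDP1-transfected Tdp1-null chicken DT40 cells were treated with library compounds minus camptothecin and grown for at least 48 hr at 37 °C, after which cellular ATP was quantified by luminescence.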
HepG2 viability: counter-screen for TGF-b inhibitors: cytotoxicity in HepG2 cells; HepG2 CAGA-GFP viability, ATP luminescence, 18 h; Potency, µM (series often up to 46.1 µM), usual class: cytotoxic; 410,000 compounds, 0.76% hits; AID 588856
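CellTiter-Glo luminescence gave cytotoxicity after 18 hours at 37 degrees C. The cells were HepG2 CAGA-GFP in 1% FBS DMEM, stimulated with 500 pg/mL TGF-beta after compound addition. %Activity was normalised to no-cell wells (complete cell-killing) and DMSO (no toxicity), and curves were fitted and classified.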
A number is an active result; . = inactive; ? = inconclusive; / = no result given; [ ] = another dose, or the depositor's remark. Shown are actives, neighbours in structure and some others; about 19% of the full set was active somewhere. Unless noted, the call rests on the fitted dose curve; in most records, active means well fitted curve in the direction sought with a large enough effect; inconclusive means small, poorly fitted or top-dose-only effect, or another doubt; inactive means no such curve, though single readings can be large; an effect the other way counts as inactive or inconclusive.

SMILES	TGFb inhibitor	IL1B secr inh	TDP1 inh	DT40 TDP1 CPT	TDP1 cell noCPT	HepG2 viability
CCCc1nnc(NC(=O)CCC(=O)N2CCN(Cc3ccc(Cl)cc3)CC2)s1	.	.	.	16.4µM	?	.
CCCCCc1cc(=O)oc2c(C(CCN3CCCC3)c3cc(OC)c(OC)c(OC)c3)c(OC)cc(OC)c12 (centres undefined)	?	.	/	5.8µM	16µM	16µM
COc1ccccc1CN1CCC(n2nccc2NC(=O)CCCc2ccccc2)CC1	.	?	.	15µM	?	.
COc1ccc(S(=O)(=O)NCc2ccccn2)cc1OC	.	.	/	.	.	.
Cc1ccc(N2CCN(C(=O)c3cc(S(=O)(=O)N4CCCCC4)c[nH]3)CC2)c(C)c1	?	/	.	16µM	16µM	.
CCN(C(=O)C1=COCCO1)c1nc2c(C)cccc2s1	.	.	/	.	.	.
O=C1/C(=N\S(=O)(=O)c2cccs2)C([n+]2ccccc2)=C([O-])c2ccccc21	2µM	-62.7	/	2.31µM	2.31µM	.
Cc1nc2c(-c3ccccc3)c(C)nn2c(C)c1CCC(=O)N1CCN(c2ccc(F)cc2)CC1	?	/	.	?	?	.
NC(=O)C(c1ccc(Cl)cc1)c1ccc(Sc2ccc(Cl)cc2)nn1 (centres undefined)	?	?	.	?	16µM	.
COc1ccc(CNc2ncnc3ccc(-c4cccc(C#N)c4)cc23)c(OC)c1	/	/	/	?	25.9µM	/
CC1CCCCC1NC(=O)/C(C#N)=C/c1ccc2c(c1)OCCO2 (centres undefined)	?	-101.7	.	?	?	.
COc1ccc(C(C)(C)C)cc1NC(=O)COC(=O)c1ncc(Cl)c(Cl)c1Cl	.	.	.	.	.	.
COc1ccc(NC(=O)C[C@H]2C(=O)N(Cc3ccccc3)C[C@@H]2CSC)cc1	.	.	/	?	?	.
COc1ccc(/C=C/C(=O)NCCc2c[nH]c3ccccc23)cc1OC	.	.	.	?	?	.
Cc1ccc(-n2c(=O)c3ccc(C(=O)NCc4ccco4)cc3n(Cc3ccc(Cl)cc3)c2=O)cc1	.	/	.	18µM	6.5µM	.
CCCNC(=O)c1ccc(Cn2c(SCC(=O)NC(C)C)nc3ccccc3c2=O)cc1	.	/	.	.	.	.
Nc1c(Cl)cc(C2=NCCn3nc4ccccc4c32)cc1Cl	.	.	.	23µM	?	.
COc1ccc(CNC(=O)CN2C(=O)C(c3ccccc3)Oc3cccnc32)cc1 (centres undefined)	.	.	/	.	?	.
Cc1cc(C)c(NC(=O)COc2cccnc2[N+](=O)[O-])c(C)c1	.	.	.	.	.	.
COc1ccc(NC(=O)c2cc(=O)c3ccc(C)c(C)c3o2)cc1Cl	.	/	.	.	?	.
COC(=O)C[C@H]1CC[C@@H](NS(=O)(=O)c2ccccc2)[C@@H](CO)O1	/	.	/	.	.	/
Cc1onc(C(=O)N2CCN(C(c3ccccc3)c3ccccc3)CC2)c1[N+](=O)[O-]	.	-98.7	.	?	?	.
CNC(=O)c1cnc2sc(N3CCC(C)CC3)nn2c1=O	.	/	.	.	.	.
S=C(NCc1cccs1)Nc1cccc(Cl)c1	?	.	.	.	?	.
CCC(=O)N(Cc1cc(=O)[nH]c2ccccc12)c1ccccc1	.	.	.	.	.	.
SMILES	TGFb inhibitor	IL1B secr inh	TDP1 inh	DT40 TDP1 CPT	TDP1 cell noCPT	HepG2 viability
COc1ccc(-c2ccc(C(=O)N3CCN(C)CC3)c3occc23)c(C)c1	.	.	/	15µM	6.5µM	.
CCc1cccc(NC(=O)Cn2nc(C)c3sc4ccccc4c3c2=O)c1	.	/	.	.	.	.
CC(C)(C)CN1CCN(Cc2cc3ccccc3[nH]2)CC1CCO (centres undefined)	.	.	/	.	.	.
Cc1cc(C)c2c(c1)/C(=C/C(=O)c1ccc(Br)s1)C(=O)N2	.	-106	.	4.6µM	3.7µM	.
O=C(NCCc1c[nH]c2ccc(Cl)cc12)c1cccnc1	.	.	.	?	21µM	.
COc1cc([C@@H]2c3cc4c(cc3[C@@H](O[C@@H]3O[C@@H]5CO[C@@H](C)O[C@H]5[C@H](O)[C@H]3O)[C@H]3COC(=O)[C@H]23)OCO4)cc(OC)c1O	.	.	/	0.164µM	0.164µM	.
Cn1nnnc1SCCNCc1ccc(OCc2ccccc2Cl)cc1	.	/	.	?	?	.
CCOC(=O)c1c(C)[nH]c(C(=O)OCC(=O)N2CCN(S(=O)(=O)c3ccc(C)cc3C)CC2)c1C	.	?	.	?	?	.
Cc1cccc(N=N/C(=C\O)C(=O)c2cccs2)c1	?	-67	.	?	?	.
COc1ccc(NC(=O)Nc2cc(C(=O)NCc3ccc(C)cc3)ccc2N2CCCC2)cc1	.	/	.	.	.	.
Cc1sc2ncnc(SC(C)C(=O)N3c4ccccc4Sc4ccccc43)c2c1C (centres undefined)	.	.	.	21µM	23µM	.
CCCN1C(=O)C(Cc2nc3ccccc3c(=O)n2-c2cccc(C)c2)c2ccccc21 (centres undefined)	.	/	.	?	?	.
CCN(CC)c1ccc2nc3c4ccccc4c(=O)cc-3oc2c1	.	.	/	.	.	.
CCCCNC(=S)Nc1ccc2nc(N3CCN(CC)CC3)cc(C)c2c1	.	?	/	23µM	23µM	.
CC1CCN(CCNC(=O)c2ccc(Cn3c(SCc4ccccc4)nc4cccnc43)cc2)CC1	.	/	.	?	?	.
COc1cccc(N2CCN(C(=O)c3[nH]c(C)c(C(C)=O)c3C)CC2)c1	.	.	.	5.62µM	4.47µM	.
Fc1ccc(C(Nc2ccccc2Cl)c2nnc(-c3ccccc3Cl)o2)cc1 (centres undefined)	.	/	.[12.3 µM]	?	20.6µM	.
O=C(NCCNC(=O)c1cccnc1)c1cccnc1	.	.	/	.	.	.
COc1cccc(Cn2c(CNS(=O)(=O)c3ccc(F)c(Cl)c3)nc3cccnc32)c1	?	/	.	?	10µM	.
COc1ccc2nc(N3CCOCC3)cc(C)c2c1	?	.	.	.	.	.
O=C(NC(C(=O)c1ccccc1)N1CCCCCC1)c1ccco1 (centres undefined)	.	.	.	23µM	21µM	.
CCN1CCN(Cc2ccc(NC(=O)c3ccc(C)c(NC(=O)c4cccc5[nH]ccc45)c3)cc2C(F)(F)F)CC1	?	-98	.	12µM	13µM	.
CSCCC(C(=O)Nc1c(C)cccc1C)N(C)CCc1ccccc1 (centres undefined)	.	.	/	18µM	16µM	.
COc1ccccc1N1CCN(c2nnc(-c3ccc(F)cc3)c3ccccc23)CC1	.	.	.	?	21µM	.
CC(C)CNc1ncnc2c1ncn2[C@H]1CN(Cc2cccc3ccccc23)C[C@@H](CO)O1	.	.	/	18µM	?	.
Cc1ccc(NC(=O)CNc2cccc(S(=O)(=O)N3CCCC3)c2)cc1F	?	-67	.	.	?	.

Assay outcomes from PubChem.
